Out of some 50,000 compounds screened, about 800 (1.6%) showed an effect of 50% or more. The full list was thinned out, with strong results kept by preference.
target: Bcl-2-like protein 10 (Homo sapiens) (UniProt Q9HD36); assay: TR3 peptide-Bcl-B binding displacers, biochemical primary FP assay, phenotype converters (AID 1240); settings: GST-Bcl-B / FITC-TR3 peptide fluorescence polarization; stronger effect = higher value; compound at 3.75 mg/L;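 further: 0% = Bcl-B with tracer peptide and DMSO and 100% = tracer peptide lacking Bcl-B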
Sequence (Q9HD36 whole entry, looked up): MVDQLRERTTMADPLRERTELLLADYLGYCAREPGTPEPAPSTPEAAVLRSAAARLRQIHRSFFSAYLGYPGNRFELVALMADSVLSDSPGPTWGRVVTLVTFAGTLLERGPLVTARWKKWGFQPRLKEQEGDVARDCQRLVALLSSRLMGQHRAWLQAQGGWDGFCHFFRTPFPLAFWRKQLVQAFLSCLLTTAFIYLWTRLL

Row | SMILES | displacement [%]
1 | Cc1cccc(-n2c(C)cc(C=C3C(=O)NC(=S)NC3=O)c2C)c1 | 72.3
2 | O=C(O)CCCC(=O)OCc1ccco1 | 31.3
3 | O=C(Nc1ccc2c(c1)Cc1ccccc1-2)c1cc2ccccc2o1 | 134
4 | COC(=O)c1c(N)sc(C(=O)Nc2ccccc2OC)c1C | 1.7
5 | CCn1c2ccccc2c2cc(/C=N/Nc3ccc([N+](=O)[O-])cc3)ccc21 | -7.5
6 | COc1cccc(/C=C(\C#N)c2nc(-c3ccc(Br)cc3)cs2)c1 | -7.3
7 | CC(C)(C)/C(O)=C/c1nc2cc([N+](=O)[O-])ccc2[nH]c1=O | 0.3
8 | Cc1ccc2c(c1)c(-c1ccccc1)c(-c1ccccc1)n2CC(O)CN1C(=O)CSC1=O (stereo not drawn) | 11.4
9 | COc1ccc(C2/C(=C(\O)c3ccc(C)cc3)C(=O)C(=O)N2c2nncs2)cc1 (stereo not drawn) | 13.6
10 | C=CCc1ccccc1OCCOc1ccc(Br)cc1/C=C1/SC(=S)N(C)C1=O | -1.8
11 | Cc1nc(SCC(=O)Nc2nnc(-c3ccccc3)s2)n[nH]1 | 11.9
12 | O=C(Nc1ccc([N+](=O)[O-])cn1)c1cc(-c2ccc(Cl)c(Cl)c2)nc2ccccc12 | 52.4
13 | CN1C(=O)/C(=C\c2ccc(OCCOc3ccc([N+](=O)[O-])cc3)cc2)SC1=S | -0.4
14 | COc1ccc(-c2nn(-c3ccccc3)cc2C=O)cc1[N+](=O)[O-] | -1.7
15 | Cc1cccc(C(=O)Oc2ccc(/C=C3/N=C(c4ccccc4)OC3=O)cc2)c1 | 0.5
16 | N#CC(C#N)=Cc1ccc(-c2ccc(Cl)c(C(=O)O)c2)o1 | 0.6
17 | COc1ccc(C2SCC(=O)N2CCc2ccc(OC)c(OC)c2)c(OC)c1 (stereo not drawn) | -6.4
18 | COc1ccc(Br)cc1/C=C/C(=O)Nc1ccc(-c2nc3ncccc3o2)cc1 | -4.5
19 | N#C/C(=C\c1ccc(-c2cccc(Cl)c2)o1)c1ccccc1 | -6.4
20 | Cc1cc(C)c2nc3s/c(=C\c4ccc(-c5cc([N+](=O)[O-])c(C)cc5C)o4)c(=O)n3c2c1 | -20.8

Row | SMILES | displacement [%]
21 | Cc1ccc(-c2nc(N/N=C/c3ccccc3O)c3ccccc3n2)cc1 | 76.2
22 | Cc1nc(-c2ccccc2)nc2[nH]c(-c3ccccc3)cc(=O)c12 | 69.8
23 | CCCC1=NN2C(=N)/C(=C/c3ccc(-c4ccc(C(=O)OCC)cc4)o3)C(=O)N=C2S1 | 164
24 | CC(=O)Nc1ccc2sc(C)nc2c1 | 12.9
25 | CCOP(=O)(OCC)C(OC(N)=O)c1ccc([N+](=O)[O-])cc1 (stereo not drawn) | -9.1
26 | O=C(Nc1ncc(Cc2ccc(F)cc2)s1)C1CCCO1 (stereo not drawn) | 15.4
27 | O=C(Nc1ccc(-c2nc3ncccc3o2)cc1)c1ccc(Br)o1 | -1.9
28 | O=C1CC(c2ccccc2)CC(O)=C1C=Nc1ccc(F)cc1 (stereo not drawn) | -1.2
29 | COc1ccc(-n2c(=O)c3c4c(sc3n3c(SCC(N)=O)nnc23)CCCC4)cc1 | 0.7
30 | O=C1/C(=C/c2ccco2)SC(=S)N1c1cccc(C(F)(F)F)c1 | 15.4
31 | CCOC(=O)c1c(NC(=O)c2cc(Cl)ccc2[N+](=O)[O-])sc(C(=O)N(CC)CC)c1C | -1.1
32 | CCOC(=O)C1=C(C)N=c2s/c(=C\c3ccc(-c4ccccc4C(=O)O)o3)c(=O)n2C1c1cccc(OC)c1 (stereo not drawn) | -23.4
33 | O=C(/C=C\Nc1ccc(Br)cn1)c1ccc(Cl)cc1 | 61.9
34 | N#C/C(=C/c1ccco1)c1nc(-c2cc3ccccc3oc2=O)cs1 | -1.2
35 | COc1cc(/C=N/NC(N)=O)ccc1OCC(=O)N1CCCCC1 | -4.4
36 | O=C1/C(=C/c2ccc3c(c2)OCO3)SC(=S)N1c1ccc(F)cc1 | 11.8
37 | COc1ccc(/C=C2/C(=O)ON=C2c2ccccc2)cc1 | 13.6
38 | COc1ccc(/C=C2/C(=N)N3N=C(C(C)C)SC3=NC2=O)cc1OC | 133
39 | CCOc1ccc(N2C(=O)NC(=O)/C(=C\c3ccc(-c4ccc([N+](=O)[O-])cc4OC)o3)C2=O)cc1 | 23
40 | CC(=O)N1C(=O)/C(=C\C(=O)c2ccc([N+](=O)[O-])cc2)c2ccccc21 | 0.8

Row | SMILES | displacement [%]
41 | O=C(c1ccc(N2CCN(C(=O)c3ccc(F)cc3)CC2)cc1)c1cccc(F)c1 | -6.4
42 | CCOc1ccccc1NC(=O)CN1C(=O)/C(=C\c2cc(OC)c(OC)c(OC)c2)SC1=S | 36.8
43 | CCc1ccc(-c2csc(N3N=C(c4cccs4)CC3c3ccc(F)cc3)n2)cc1 (stereo not drawn) | 0.2
44 | Cc1ccccc1NC(=O)c1cc2ccccc2c(/C=N/n2cnnc2)c1O | 109
45 | O=C(Nc1ccc(O)c(-c2nc3ccccc3s2)c1)c1ccc2c(c1)OCCO2 | 82.5
46 | CC(=O)N(Cc1ccc2c(c1)OCO2)C1CC(=O)N(c2cccc(Cl)c2)C1=O (stereo not drawn) | 16
47 | CC1=C(C(=O)OCC(F)(F)F)C(c2ccccc2)NC(=O)N1 (stereo not drawn) | 7.2
48 | CCC(=O)Oc1cc2oc(=O)c(CC)c(C)c2cc1CC | 10.1
49 | O=C(Nc1sc2c(c1C(=O)Nc1ccccn1)CCCCC2)c1ccccc1F | -3
50 | O=C(COc1ccccc1Cl)NNC(=O)c1ccccn1 | -13
51 | Cc1ccccc1-c1nc2ccccc2c(=O)n1/N=C/c1ccc([N+](=O)[O-])cc1 | 12.8
52 | CCN1C(=O)/C(=C\c2cc(Cl)c(OCCOc3cccc(OC)c3)c(OC)c2)SC1=S | 2.9
53 | CCC1CCc2c(sc(NC(=O)C3CCCC3)c2C(N)=O)C1 (stereo not drawn) | -1.5
54 | CC(C)CN1C(=O)/C(=C/c2cccc3ccccc23)SC1=S | 8.3
55 | CCOC(=O)C1=C(C)N=c2s/c(=C\c3ccc(O)c(OC)c3)c(=O)n2C1c1cccc(OC)c1 (stereo not drawn) | -2.1
56 | COc1ccc(-c2nn(-c3ccccc3)cc2/C=C2\N=C(c3ccccc3)OC2=O)cc1[N+](=O)[O-] | 93.8
57 | O=C(NC(=S)NC1CCSC1=O)c1ccco1 (stereo not drawn) | 1
58 | Cn1c(=O)cc2c3c(c(N4CCCC4)ccc31)C(=O)c1ccccc1-2 | 38.2
